# Screens as filed in PubChem BioAssay.
# An excerpt weighted towards active compounds, which were near 3.4% of everything screened.
# ADAM10 inh: human ADAM10 inhibitors, primary screen, biochemical, QFRET, HTS | Disintegrin and metalloproteinase domain-containing protein 10 (Homo sapiens), O14672 | recombinant ADAM10, EDANS/DABCYL FRET peptide cleavage, 3 h | 370,000 tested, 0.62% active | inhibition, % at 7 µM | AID 720582, 2013;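 active = inhibition above a per-campaign cutoff equal to the mean of compounds falling between control-based bounds plus 3 SD, cut at about 20% in these data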;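 also: 0% = DMSO wells while the 100% control is not disclosed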
# PLCg1 inh: PLC-gamma1 enzyme inhibitors, primary screen, biochemical, fluorescence, purified enzyme | 1-phosphatidylinositol 4,5-bisphosphate phosphodiesterase gamma-1 (Homo sapiens), P19174 | AID 720700, 2013 | fluorogenic substrate | 370,000 tested, 0.84% active | inhibition, % at 12.2 µM; in the data active = inhibition above about 9.5%
# PLCb3 inh: human PLC-beta3 inhibitors, primary screen, biochemical, fluorescence; 1-phosphatidylinositol 4,5-bisphosphate phosphodiesterase beta-3 (Homo sapiens), Q01970; Purified PLC-beta3, fluorogenic substrate; inhibition, % at 12.2 µM; 370,000 tested, 0.18% active; AID 720704, 2013; in the data active = inhibition above about 11%;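 also: 0% = median of compound wells on plate and 100% = full blocker control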
# Target sequence (Q01970 whole entry, looked up): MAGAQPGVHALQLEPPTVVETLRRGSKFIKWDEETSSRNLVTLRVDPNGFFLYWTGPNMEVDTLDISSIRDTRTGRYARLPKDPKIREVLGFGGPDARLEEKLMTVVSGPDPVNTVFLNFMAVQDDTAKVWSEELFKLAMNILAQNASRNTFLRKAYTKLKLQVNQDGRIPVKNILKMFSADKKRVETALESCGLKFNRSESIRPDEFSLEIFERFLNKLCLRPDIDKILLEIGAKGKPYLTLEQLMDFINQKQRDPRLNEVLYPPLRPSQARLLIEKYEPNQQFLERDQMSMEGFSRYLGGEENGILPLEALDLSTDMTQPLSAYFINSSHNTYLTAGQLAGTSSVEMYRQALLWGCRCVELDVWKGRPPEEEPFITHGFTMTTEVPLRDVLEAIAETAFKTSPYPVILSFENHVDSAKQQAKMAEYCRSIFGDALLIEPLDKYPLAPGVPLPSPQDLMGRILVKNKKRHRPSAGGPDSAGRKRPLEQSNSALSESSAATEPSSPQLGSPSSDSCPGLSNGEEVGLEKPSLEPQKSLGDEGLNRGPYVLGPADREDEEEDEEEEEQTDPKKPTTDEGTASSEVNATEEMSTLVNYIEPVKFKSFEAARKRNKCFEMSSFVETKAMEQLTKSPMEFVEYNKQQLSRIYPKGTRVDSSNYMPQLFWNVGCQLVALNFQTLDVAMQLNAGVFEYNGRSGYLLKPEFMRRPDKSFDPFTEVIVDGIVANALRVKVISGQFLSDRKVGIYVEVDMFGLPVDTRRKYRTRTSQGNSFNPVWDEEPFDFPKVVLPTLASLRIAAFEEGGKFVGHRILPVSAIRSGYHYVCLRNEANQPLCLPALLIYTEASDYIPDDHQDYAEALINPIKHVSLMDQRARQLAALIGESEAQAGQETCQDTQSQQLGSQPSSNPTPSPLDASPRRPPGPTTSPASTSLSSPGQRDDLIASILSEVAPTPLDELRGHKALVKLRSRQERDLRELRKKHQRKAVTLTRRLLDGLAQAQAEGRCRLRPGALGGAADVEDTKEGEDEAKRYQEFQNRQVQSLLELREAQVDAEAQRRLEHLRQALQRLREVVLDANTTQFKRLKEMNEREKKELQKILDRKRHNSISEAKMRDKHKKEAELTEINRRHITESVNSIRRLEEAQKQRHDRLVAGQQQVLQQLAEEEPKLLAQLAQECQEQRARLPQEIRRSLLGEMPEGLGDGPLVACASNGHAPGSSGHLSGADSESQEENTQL
# KLK7 zymogen act: proKLK7 zymogen activators, primary screen, biochemical, fluorescence intensity; Kallikrein-7 (Homo sapiens), P49862; purified proKLK7, EDANS-DABCYL substrate fluorescence; 100% is mature enzyme control, 0% vehicle; activation, % at 7 µM; 370,000 tested, 0.9% active;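 active = activation above the mean of all tested compounds plus 3 SD, computed per campaign excluding outliers beyond control limits, cut at about 13% in these data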
# ADAM17 inh: ADAM17 inhibitors, primary screen, biochemical, QFRET | AID 720648, 2013 | inhibition, % at 6.95 µM | 370,000 tested, 0.83% active | Disintegrin and metalloproteinase domain-containing protein 17 (Homo sapiens), P78536 | recombinant ADAM17, EDANS/DABCYL FRET peptide cleavage;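 active = inhibition above the mean of compounds lying between control limits plus 3 SD, set per campaign, cut at about 8.5% in these data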;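 also: 0% = DMSO-only wells as the low control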
# sPLA2-III inh: human group III sPLA2 inhibitors, primary screen, biochemical, QFRET, BODIPY PC-A2 liposome substrate; Group 3 secretory phospholipase A2 (Homo sapiens), Q9NZ20; QFRET BODIPY PC-A2 liposome hydrolysis, fluorescence; inhibition, % at 12.2 µM; 370,000 tested, 0.56% active; AID 743126, 2013;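 active = inhibition above mean plus 3 SD of compounds lying within the high and low control bounds, cut at about 19% in these data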;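 also: 0% = median of test compound wells and 100% = no enzyme DMSO wells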
# ADAM10 confirm: human ADAM10 inhibitors, confirmation, biochemical, QFRET, triplicate; shares compounds with ADAM10 inh; ADAM10 QFRET peptide cleavage, EDANS fluorescence; inhibition, % at 6.95 µM; 2,100 tested, 1% active; AID 743208, 2013;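 active = inhibition above about 20% chosen separately for each screening run, limit read from the data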;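 also: 0% = DMSO wells and 100% = marimastat wells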
# ADAM17 counter: ADAM17 inhibitors, counter-screen for ADAM10 exosite inhibitor project, biochemical, QFRET, high throughput. shares compounds with ADAM10 inh. inhibition, % at 6.95 µM. 2,100 tested, 0.5% active. ADAM17 QFRET peptide cleavage, EDANS fluorescence;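 active = mean triplicate inhibition above the solvent-only control wells' mean plus 3 SD, cut at about 12% in these data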;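 also: 0% = DMSO wells and 100% = marimastat wells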
# Numbers without * were called inactive; · = no result shown.
SMILES,ADAM10 inh,PLCg1 inh,PLCb3 inh,KLK7 zymogen act,ADAM17 inh,sPLA2-III inh,ADAM10 confirm,ADAM17 counter
O=C(OCC#CCSc1nnc(-c2cccs2)o1)c1ccc(F)cc1,6,1,-6,·,3,-13,·,·
CCc1c(C(=O)NNC(=S)Nc2ccc(S(=O)(=O)Nc3ncccn3)cc2)csc1C,23*,2,-4,0,8,-1,1,0
Cc1ccccc1C(=O)NNC(=O)c1cc(S(=O)(=O)N2CCOCC2)ccc1C,-12,3,0,0,1,3,·,·
Cc1ccc(S(=O)(=O)Nc2ccc(Cl)cc2)cc1NC(=O)c1cc2c(s1)CCCC2,24*,3,2,-1,10*,-56,17,4
CCn1nc(C(=O)NCc2ccco2)c(Cl)c1Cl,2,5,3,0,0,0,·,·
CN(c1ccccc1)S(=O)(=O)c1ccc(NC(=O)c2ccc(F)cc2)cc1,21*,3,-7,0,7,-15,3,1
Cc1ccc(S(=O)(=O)N2CCN(C(=O)COC(=O)COc3ccc(Br)cc3)CC2)c(C)c1,-3,1,0,-1,2,-8,·,·
CC(=NNc1nc2ccccc2s1)c1ncccn1,1,-2,-3,0,1,-4,·,·
Cc1ccc(N2CC(C(=O)Nc3nnc(SCC(N)=O)s3)CC2=O)cc1 (stereo unspecified),81*,0,-5,0,0,0,1,-1
CC(C)(C)OC(=O)N1CCC(C(=O)N[C@H](C(=O)O)c2ccccc2)(c2ccccc2)CC1,-1,0,-4,0,-2,-11,·,·
Cc1ccc(S(=O)(=O)N2CCCCC2)cc1NC(=O)COC(=O)Cc1cccc2ccccc12,20*,0,1,0,7,-35,7,2
O=C(Nc1ccc(F)cc1)Nc1ccccc1F,7,3,3,0,3,2,·,·
C[C@@H]1CN([C@@H](C)CO)C(=O)c2ccccc2-c2ccccc2CO[C@@H]1CN(C)Cc1ccc(Cl)c(Cl)c1,22*,3,1,-1,8,-12,8,3
O=C(CCc1ccc(S(=O)(=O)NCCc2ccccc2)cc1)N1CCN(Cc2ccc3c(c2)OCO3)CC1,21*,2,2,1,4,-47,6,2
COc1ccc(N(C)C(=O)c2oc(=O)c3ccccc3c2-c2ccc(C)cc2)c(OC)c1,22*,5,-4,1,2,1,2,1
O=[N+]([O-])c1ncccc1OCCOc1ccc(Cl)cc1Cl,2,0,-2,·,-1,-14,·,·
COC(=O)[C@]12C[C@H](CC(=O)NCc3ccccc3)C(=O)N(Cc3cccc4ccccc34)C1=C[C@H](C(C)C)O[C@@H]2C1CC1,23*,-1,-1,0,8,-17,10,3
COc1ccccc1CCC(=O)N(C)CC(=O)Nc1ccc(Cl)c(C(F)(F)F)c1,22*,3,-2,0,5,-10,2,1
